The list is not random: actives were taken first. Their share in the collection is about 10%.
GPT2 inh: blocks human glutamate pyruvate transaminase 2; Recombinant GPT2, coupled pyruvate oxidase/HRP Amplex Red fluorescence; Potency, µM (titrated, usually from 57.7 µM), without a hit: at the highest dose activity change, negative = inhibition, most hits filed as inhibitors; 100,000 compounds, 0.25% hits; note: nearly all actives have a fitted effect of over 60% in size
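Fluorescence read-out: pyruvate from GPT2 turnover coupled to pyruvate oxidase, HRP and Amplex Red (0.2mM ThPP, 0.2U/mL PO and HRP, 50uM Amplex final). Substrates 250uM a-KG, 2mM L-alanine; enzyme 10ng/uL; 30 min RT.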
NPR1 antag: blocks ANP-stimulated signaling of human Npr1 receptor; HEK293 hNpr1 GloSensor cGMP, ANP-stimulated luminescence; Potency, µM (series often up to 46.3 µM), without a hit: at the top dose activity change, negative = inhibition, hits mostly inhibitors; 76,000 compounds, 1.6% hits; AID 1347048; calls by dose curve; note: nearly all actives have a fitted effect of over 60% in size
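HEK293 cells stably expressing human Npr1 and cGMP GloSensor pGS-40F, loaded 2 h with 2% GloSensor reagent, given compound 30 min at room temperature. Luminescence read before and 20 min after 0.1 nM hNppA.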
HEK cytotox: kills HEK 293 cells; HEK 293 viability, ATP luminescence (CellTiter-Glo), 48-72 h; Potency, µM (highest dose often 115 µM), without a hit: at the top dose activity change, negative = cytotoxicity, usual class: inhibitors; AID 1345083; 94,000 compounds, 6.6% hits; note: nearly all actives have a fitted effect of over 60% in size
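HEK 293 cells at 250 cells/well were exposed to compounds by pintool transfer for 48 or 72 hr at 37 degree Celsius, 5% CO2. Viability was read as ATP-coupled luminescence with CellTiter-Glo after 10 min at room temperature.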
3T3 cytotox: cytotoxic compounds in NIH 3T3 cells | NIH 3T3 viability, CellTiter-Glo ATP luminescence, 48-72 h | AID 1345082 | Potency, µM (top dose mostly 96.7 µM), for the others: at the top dose activity change, negative = cytotoxicity, hits mostly inhibitors | 94,000 compounds, 4.3% hits; note: nearly all actives have a fitted effect of over 55% in size
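NIH 3T3 cells at 400 cells/well received 23 nL of compound by pintool and were incubated 48 or 72 h at 37 °C. Viability was read as ATP-coupled CellTiter-Glo luminescence.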
Luciferase inh: Photinus pyralis luciferase inhibition; P08659; purified P. pyralis luciferase, luminescence, biochemical; AID 1347043; 76,000 compounds, 2.5% hits; Potency, µM (top dose mostly 115 µM), hits mostly inhibitors; note: nearly all actives have a fitted effect of over 65% in size
Target sequence (P08659 whole entry, looked up): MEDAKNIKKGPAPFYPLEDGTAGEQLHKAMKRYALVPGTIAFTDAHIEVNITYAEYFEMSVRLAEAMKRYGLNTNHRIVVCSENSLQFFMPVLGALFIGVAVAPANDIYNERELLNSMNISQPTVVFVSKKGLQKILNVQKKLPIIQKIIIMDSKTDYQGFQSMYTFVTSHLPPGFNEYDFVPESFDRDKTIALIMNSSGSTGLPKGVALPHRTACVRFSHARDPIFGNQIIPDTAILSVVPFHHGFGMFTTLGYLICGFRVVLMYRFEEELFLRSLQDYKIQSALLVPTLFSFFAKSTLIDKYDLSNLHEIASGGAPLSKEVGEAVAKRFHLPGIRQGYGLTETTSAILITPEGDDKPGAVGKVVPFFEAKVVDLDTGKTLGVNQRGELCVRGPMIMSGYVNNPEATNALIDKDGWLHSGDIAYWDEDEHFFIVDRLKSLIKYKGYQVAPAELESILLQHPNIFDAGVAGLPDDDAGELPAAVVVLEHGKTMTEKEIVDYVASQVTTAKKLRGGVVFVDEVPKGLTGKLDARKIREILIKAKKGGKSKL
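Purified P. pyralis luciferase (10nM final) in 50mM Tris acetate pH 7.5, 10mM Mg acetate, 0.01% Tween-20, 0.05% BSA with 10uM D-luciferin and 10uM ATP. Compounds titrated qHTS. Luminescence imaged on CCD.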
The depositor's hits bear a star; i = inactive; u = inconclusive; x = not tested or not shown; [ ] = another dose, or the depositor's remark. Unless noted, calls come from the whole dose curve; as a rule, active = well fitted curve in the direction sought with a large enough effect; inconclusive = small, poorly fitted or top-dose-only effect, or another doubt; inactive = no such curve, though single readings can be large; an effect the other way counts as inactive or inconclusive. % is set by controls: 0 for no effect and ±100 for the full control effect; potency is the fitted concentration of half-maximal effect.

SMILES | GPT2 inh | NPR1 antag | HEK cytotox | 3T3 cytotox | Luciferase inh
COc1cccc(-c2cc(C3CCN(C(=O)NC4CCCC4)CC3)[nH]n2)c1 | i | -22% | u | -16% | i
O=C(NC1CCN(c2ccnc3ccnn23)C1)C1CC1 (centres undefined) | -10%[88.5 µM] | x | -22%[172 µM] | u | x
CCN1C(=O)CCC2(C(=O)NCCc3c[nH]c4ccccc34)CCCC=C12 (centres undefined) | u | -7% | -19% | -20% | u
COC(=O)c1ccc2nc(C[C@@H]3C[C@@H](C(C)C)[C@H](CNC4CCN(C)CC4)C=C3C)[nH]c2c1 | i | -13% | 22µM* | 25µM* | i
COc1cccc(C(=O)N2CCN(C(=O)c3nc4cccnc4n(Cc4ccccc4)c3=O)CC2)c1 | i | x | -17% | -27% | x
COc1cccc(C(=O)N2CCN(c3nccc(Nc4ccccc4Cl)n3)CC2)c1 | i | x | 35µM* | u | x
Cc1ccc(-c2noc(-c3nc(-c4ccccn4)no3)n2)cc1 | i | -4% | 4% | i | 18µM*
CC(C)Cn1ccc2c(NC(=O)C[C@H]3NC(=O)c4ccccc4NC3=O)cccc21 | i | -13% | u | 28µM* | i
O=C1CC(c2ccccc2)N(C(=O)CNS(=O)(=O)c2ccc3c(c2)CCC3)CCCCCCN1 (centres undefined) | -5% | -10% | u | u | i
COCC(=O)N(C)Cc1ccc(-c2ccccc2)cc1 | -16%[88.5 µM] | 3%[70.6 µM] | u | u | u
Cc1ccccc1CN1CCc2nc(C(=O)NCCOc3ccccc3)oc2CC1 | -14%[88.5 µM] | -25%[70.6 µM] | u | u | i
COc1ccc(Nc2cc(-c3cccs3)nc3c(C)noc23)cc1OC | u | -21%[70.6 µM] | 63µM* | 45µM* | i
COc1ccc(CN2Cc3[nH]nc(-c4ccc(CO)cc4)c3CC2=O)cc1 | 0%[88.5 µM] | 1%[70.6 µM] | -11%[172 µM] | u | i
COCc1cn([C@H]2CO[C@H]3[C@@H]2OC[C@H]3OC(=O)Nc2cccc(C(F)(F)F)c2)nn1 | -16%[88.5 µM] | -12%[70.6 µM] | 79µM* | u | i
COc1ccc(-c2cc(N3CCCN(C(=O)Cc4cccc(OC)c4)CC3)n[nH]2)cc1 | u | 1% | u | -20% | i
O=C(Nc1cccc(-c2ccc(N3CCOCC3)nn2)c1)Nc1ccccc1Cl | 1% | u | u | u | 1.6µM*
c1csc(-c2nc3nccc(-c4ccncc4)n3n2)c1 | -6% | 3% | -4% | -14% | i
O=C1N(Cc2ccc(F)cc2)C[C@H]2CN(Cc3cnc4ccccc4c3)CCN12 | 1%[88.5 µM] | u | u | 71µM* | i
CCOC(=O)c1cccc(NC(=O)N2CC[C@@H](CC(=O)Nc3ccccc3)[C@@H](CC)C2)c1 | 0% | -1% | -5% | -20% | i
O=C(NC1CCN(Cc2cccc(-c3cccs3)c2)CC1)c1ccncc1 | i | x | u | u | x
O=C1Cc2c(-c3ccccc3)n[nH]c2CN1CCc1ccncc1 | i | -2%[70.6 µM] | 3%[172 µM] | u | i
O=C(c1cc2n(n1)CC(c1ccc3c(c1)OCO3)OC2)N1CCCCC1 (centres undefined) | i | -7% | 35µM* | 40µM* | i
COc1ccc(-c2noc(-c3nc(-c4ccc5c(c4)OCO5)no3)n2)cc1 | i | 0% | 3% | i | i
O=C(Cc1cccnc1)N1CCCC(c2ccccc2)(c2ccccc2)C1 | -4%[11.5 µM] | -4% | 45µM* | -16% | i
CCOc1ccc(C(=O)NC2CCN(c3cc(-c4ccccc4)[nH]n3)CC2)cc1OCC | i | -5% | u | -16% | i
SMILES | GPT2 inh | NPR1 antag | HEK cytotox | 3T3 cytotox | Luciferase inh
O=C(NCc1cccc(Cl)c1)c1ccc2nnc(C3CCCC3)n2c1 | i | x | u | 40µM* | x
O=C(O)c1ccc(CN2Cc3[nH]cnc3C[C@H]2c2nc(-c3cccc([N+](=O)[O-])c3)no2)cc1 | 4% | 2% | 2% | -8% | i
COc1ccc(Cn2c3c(c(=O)n2Cc2ccccc2)CCN(C(C)=O)C3)cc1 | -3%[88.5 µM] | -1%[70.6 µM] | i | u | i
COc1ccccc1-c1cccc(C(=O)N2CCC[C@H]2C(=O)NCc2cccs2)c1 | i | x | 79µM* | -24% | x
C[C@H](C(=O)N1CCCC1)[C@@H]1CC[C@@]2(C)Cc3sc(-c4ccsc4)nc3[C@@H](C)[C@@H]2[C@H]1O | -4% | -19% | u | -26% | 11µM*
OC(c1nc(Nc2cccc(Cl)c2)n[nH]1)C1CC1 (centres undefined) | -3%[88.5 µM] | -14%[70.6 µM] | -17%[230 µM] | u | 45µM*
CO[C@H]1C(=O)N(C)C2(CCN(C(=O)OCc3ccccc3)CC2)[C@@H]1C(=O)Nc1ccccc1 | x | x | u | -18% | x
COc1cccc(CNC(=O)C2CCCN(c3nccc(Nc4ccccc4OC)n3)C2)c1 (centres undefined) | i | x | u | 32µM* | x
CC(C)(C)C(=O)N1CCC2(CC1)C(=O)N(CC(=O)Nc1cccc(Cl)c1)CN2c1ccccc1 | -5% | -2% | 35µM* | 32µM* | i
COc1cccc(-c2ccc(C(=O)N3CCC(NC(=O)Cc4ccc(C(F)(F)F)cc4)CC3)cc2)c1 | i | x | u | u | x
CC(=O)N1CCCC1C(=O)Nc1ccc(-c2nc3ccccc3o2)cc1 (centres undefined) | i | 1% | u | -8% | 16µM*
CC(=O)Nc1cccc(-c2cnc3n[nH]c(-c4ccccc4C)c3n2)c1 | -4%[88.5 µM] | -23%[70.6 µM] | 71µM* | 45µM* | i
Cc1ccc(CNC(=O)N2CCCC(Cc3noc(-c4ccccc4)n3)C2)cc1 (centres undefined) | i | 4% | 28µM* | 25µM* | i
O=C(NCC(F)F)C1CCCN(Cc2cccc(-c3cccs3)c2)C1 (centres undefined) | -1% | x | 89µM* | u | x
Cc1cccc(C(=O)N2CCC(N3C(=O)C4(CCCC4)C3c3scnc3C)CC2)c1 (centres undefined) | i | 8% | -25% | u | i
COCCCNC(=O)C(C)(C)Oc1nn(Cc2cccc(Cl)c2)c2ccccc12 | -7%[88.5 µM] | u | u | u | i
C#CCNC(=O)c1nc(-c2cc(Cl)cc(Cl)c2)c2ccccn12 | i | -1%[70.6 µM] | 63µM* | -6%[138 µM] | i
COCCn1c(C)cc(C(=O)N2CCC(N3C[C@H](O)C[C@H]3C(=O)NC3CCCCC3)CC2)c1C | 5% | 2% | 3% | -10% | i
O=C(CC1C(=O)NCCN1Cc1cccc(Oc2ccccc2)c1)NCc1ccco1 (centres undefined) | 3% | 6% | 25µM* | u | i
CNC(=O)CCn1ncc2cc(OCc3ccccc3-c3cnc(OC)nc3)ccc21 | i | -2%[70.6 µM] | u | -24%[138 µM] | u

Bioassay records from PubChem.
